Several values for one entry are separate records, joined by “and”; a condition that tells them apart may be missing. Equal entries are not always repeated. Compounds without any hit were thinned out: in the full panel of roughly 83,000, 20% have a hit.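 Negative percent growth values reflect cell death: -40 means 40% of the cells present at the start died, and -100 means all died.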 Activity calls are given as the source filed them. The calls were made as follows: active = growth percent below 10; inactive = the rest.
Experiments:
Test in all cases: NCI-60 one-dose screen, 48 h (100 = growth as untreated, 0 = no growth, -100 = all killed)
Details in all cases: 10 µM unless noted
NCI-H226 lung = tested on: NCI-H226 lung
NCI-H322M lung = tested on: NCI-H322M lung
HOP-62 NSCLC = tested on: HOP-62 NSCLC
NCI-H460 lung = tested on: NCI-H460 lung
HOP-92 NSCLC = tested on: HOP-92 NSCLC
NCI-H522 lung = tested on: NCI-H522 lung
A549/ATCC NSCLC = tested on: A549/ATCC NSCLC
786-0 renal = tested on: 786-0 renal
COLO 205 colon = tested on: COLO 205 colon
DU-145 prostate = tested on: DU-145 prostate
MALME-3M melanoma = tested on: MALME-3M melanoma
MDA-MB-231 breast = tested on: MDA-MB-231 breast
RXF 393 renal = tested on: RXF 393 renal
SF-268 CNS = tested on: SF-268 CNS
SF-295 CNS = tested on: SF-295 CNS
SF-539 CNS = tested on: SF-539 CNS
UACC-257 melanoma = tested on: UACC-257 melanoma
M14 melanoma = tested on: M14 melanoma
NCI-H23 lung = tested on: NCI-H23 lung
K-562 leukemia = tested on: K-562 leukemia

Row | Structure (SMILES) | growth (NCI-H226 lung) | growth (NCI-H322M lung) | growth (HOP-62 NSCLC) | growth (NCI-H460 lung) | growth (HOP-92 NSCLC) | growth (NCI-H522 lung) | growth (A549/ATCC NSCLC) | growth (786-0 renal) | growth (COLO 205 colon) | growth (DU-145 prostate) | growth (MALME-3M melanoma) | growth (MDA-MB-231 breast) | growth (RXF 393 renal) | growth (SF-268 CNS) | growth (SF-295 CNS) | growth (SF-539 CNS) | growth (UACC-257 melanoma) | growth (M14 melanoma) | growth (NCI-H23 lung) | growth (K-562 leukemia)
1 | O=C=NC(c1ccccc1)(c1ccccc1)c1ccccc1 | 111% (inactive) | 104% (inactive) | 143% (inactive) | 111% (inactive) | 110% (inactive) | 90.2% (inactive) | 107% (inactive) | 95% (inactive) | 101% (inactive) | 106% (inactive) | 95.2% (inactive) | 97.5% (inactive) | 129% (inactive) | 104% (inactive) | 98% (inactive) | 110% (inactive) | 107% (inactive) | 101% (inactive) | – | –
2 | CCCCCCCCCCCCCCCCOc1ccc(C)cc1 | 107% (inactive) | 111% (inactive) | – | 114% (inactive) | – | 104% (inactive) | 102% (inactive) | 107% (inactive) | 111% (inactive) | 110% (inactive) | 103% (inactive) | 100% (inactive) | 118% (inactive) | 114% (inactive) | – | 93.2% (inactive) | 111% (inactive) | 111% (inactive) | 98.2% (inactive) | 108% (inactive)
3 | CC(/C=N/N1C(=O)c2ccccc2C1=O)c1ccccc1 (stereo not drawn) | 90.6% (inactive) | 98.1% (inactive) | 112% (inactive) | – | – | 104% (inactive) | 88.3% (inactive) | 102% (inactive) | 114% (inactive) | 115% (inactive) | 101% (inactive) | 108% (inactive) | 101% (inactive) | 117% (inactive) | 90.9% (inactive) | 106% (inactive) | 90.5% (inactive) | 108% (inactive) | 108% (inactive) | 106% (inactive)
4 | C[N+](C)(C)CN1C(=O)c2ccccc2C1=O | 112% (inactive) | – | 96% (inactive) | 105% (inactive) | – | 90.9% (inactive) | – | 104% (inactive) | 104% (inactive) | 113% (inactive) | – | 114% (inactive) | 105% (inactive) | 110% (inactive) | – | 99.5% (inactive) | 97.8% (inactive) | 103% (inactive) | 105% (inactive) | 92% (inactive)
5 | O=C(Cc1cccc2ccccc12)N/N=C/c1ccc2c(c1)CCC2 | 97.3% (inactive) | 84.3% (inactive) | 67.1% (inactive) | – | 92.9% (inactive) | 23.5% (inactive) | 65.8% (inactive) | 88% (inactive) | 82% (inactive) | 96.6% (inactive) | 63.6% (inactive) | 75% (inactive) | 86% (inactive) | 82.3% (inactive) | – | 83% (inactive) | 87.3% (inactive) | 77.9% (inactive) | 88.5% (inactive) | 17.3% (inactive)
6 | O=C(Nc1ccc(Br)cc1)c1cc(Br)ccc1O | 18.2% (inactive) and -33.2% (active) | -15.9% (active) and 1.23% (active) | 20.2% (inactive) and -5.46% (active) | – | -23% (active) and -12% (active) | -13.8% (active) and 2.52% (active) | 14.8% (inactive) and 14.7% (inactive) | 0.723% (active) and 2.62% (active) | 92.9% (inactive) and -42.3% (active) | 19.9% (inactive) and 8.81% (active) | -31.4% (active) and -27.8% (active) | -36.1% (active) and -21.9% (active) | 2.31% (active) and 38.3% (inactive) | 9.39% (active) and 9.12% (active) | -22.6% (active) and -16.5% (active) | 18.3% (inactive) and -1.29% (active) | 14% (inactive) and 8.51% (active) | 8.56% (active) and 8.13% (active) | 0.675% (active) and -16.7% (active) | 9.25% (active) and -22.8% (active)
7 | CCC(=O)C(CC)c1cccc(OC)c1 (stereo not drawn) | 102% (inactive) | 101% (inactive) | 122% (inactive) | – | 97.3% (inactive) | 102% (inactive) | – | 103% (inactive) | 117% (inactive) | 114% (inactive) | 101% (inactive) | 111% (inactive) | 107% (inactive) | 120% (inactive) | 100% (inactive) | 115% (inactive) | 100% (inactive) | 101% (inactive) | – | –
8 | O=C(O)c1cc(C(=O)O)cc([N+](=O)[O-])c1 | 102% (inactive) | 105% (inactive) | – | 110% (inactive) | 111% (inactive) | 94.3% (inactive) | 106% (inactive) | 101% (inactive) | 110% (inactive) | 116% (inactive) | 95.2% (inactive) | 105% (inactive) | 123% (inactive) | 111% (inactive) | 93.4% (inactive) | 100% (inactive) | 103% (inactive) | – | – | –
9 | CC1=NN(c2ccccc2)C(=O)C1C(=O)c1ccccc1 (stereo not drawn) | 92.6% (inactive) | 110% (inactive) | 111% (inactive) | – | 78.4% (inactive) | 98.5% (inactive) | 91.5% (inactive) | 101% (inactive) | 106% (inactive) | 103% (inactive) | 97.6% (inactive) | 97.1% (inactive) | 140% (inactive) | 95.4% (inactive) | 97.7% (inactive) | 116% (inactive) | 94.3% (inactive) | 104% (inactive) | 98.2% (inactive) | –
10 | CCN(CC)C(=O)c1cccnc1 | 110% (inactive) | 123% (inactive) | 119% (inactive) | 111% (inactive) | 117% (inactive) | 98.9% (inactive) | – | 99.4% (inactive) | 115% (inactive) | 119% (inactive) | 104% (inactive) | 106% (inactive) | 123% (inactive) | 108% (inactive) | 99.8% (inactive) | 99.8% (inactive) | 101% (inactive) | 103% (inactive) | – | –
11 | CC1=C(/C=C/C(C)=C/C=C/C(C)=C/C(=O)Nc2ccc(O)cc2)C(C)(C)CCC1 | 74.3% (inactive) | 101% (inactive) | 88.6% (inactive) | 27.7% (inactive) | 103% (inactive) | -47.6% (active) | 55.9% (inactive) | 52.8% (inactive) | 38.6% (inactive) | 68.4% (inactive) | 76.1% (inactive) | 54.5% (inactive) | 60.8% (inactive) | 60.8% (inactive) | 4.64% (active) | -32.7% (active) | 76.7% (inactive) | – | – | –
12 | OCc1ccccn1 | 102% (inactive) | 105% (inactive) | 115% (inactive) | 105% (inactive) | 108% (inactive) | 94.9% (inactive) | 102% (inactive) | 104% (inactive) | 127% (inactive) | 100% (inactive) | 115% (inactive) | 114% (inactive) | 111% (inactive) | 107% (inactive) | 94.7% (inactive) | 104% (inactive) | 104% (inactive) | 108% (inactive) | – | –
13 | Cc1ccc(-c2noc(C)n2)cc1 | 93.8% (inactive) | – | 100% (inactive) | 106% (inactive) | 92.1% (inactive) | 99.3% (inactive) | – | 102% (inactive) | 113% (inactive) | 115% (inactive) | 108% (inactive) | 111% (inactive) | 94.2% (inactive) | 111% (inactive) | 95.2% (inactive) | 98.7% (inactive) | 92.9% (inactive) | 110% (inactive) | – | 96.1% (inactive)
14 | CNC(=O)c1cccnc1 | 107% (inactive) | 110% (inactive) | – | 109% (inactive) | 109% (inactive) | 91.4% (inactive) | 92.8% (inactive) | 99.6% (inactive) | 121% (inactive) | 116% (inactive) | 86.8% (inactive) | 102% (inactive) | 114% (inactive) | 103% (inactive) | 100% (inactive) | 100% (inactive) | 92.4% (inactive) | 104% (inactive) | – | –
15 | N=C1N=C(N)CS1 | 96.9% (inactive) | – | 107% (inactive) | – | 99.5% (inactive) | 103% (inactive) | 96.6% (inactive) | 103% (inactive) | 113% (inactive) | 115% (inactive) | 114% (inactive) | 115% (inactive) | 99.4% (inactive) | 107% (inactive) | 96.5% (inactive) | 110% (inactive) | 106% (inactive) | 108% (inactive) | – | 105% (inactive)
16 | CC(O)Cn1cnc2c1c(=O)n(C)c(=O)n2C (stereo not drawn) | 102% (inactive) | 96.6% (inactive) | 102% (inactive) | – | – | – | 99.6% (inactive) | 102% (inactive) | – | – | 110% (inactive) | 95.5% (inactive) | 99.3% (inactive) | 103% (inactive) | 109% (inactive) | 93.7% (inactive) | 106% (inactive) | 104% (inactive) | 96.7% (inactive) | –
17 | CC12CCC(CC1)C(C)(C)O2 | 104% (inactive) | 101% (inactive) | 110% (inactive) | – | 105% (inactive) | 95% (inactive) | 102% (inactive) | 94.5% (inactive) | 110% (inactive) | 110% (inactive) | 101% (inactive) | 100% (inactive) | 117% (inactive) | 119% (inactive) | 91% (inactive) | 103% (inactive) | 108% (inactive) | 99.7% (inactive) | – | –
18 | CCOC(=O)c1c(C)oc(C)c(C(=O)OCC)c1=O | 95.9% (inactive) and 104% (inactive) | 99.7% (inactive) and 107% (inactive) | 99.9% (inactive) and 96.7% (inactive) | – | 98.3% (inactive) and 73.8% (inactive) | 109% (inactive) and 94.9% (inactive) | – | 98.8% (inactive) and 104% (inactive) | 117% (inactive) | 118% (inactive) and 110% (inactive) | 133% (inactive) and 100% (inactive) | 109% (inactive) and 108% (inactive) | 104% (inactive) and 117% (inactive) | 102% (inactive) and 104% (inactive) | 133% (inactive) and 105% (inactive) | 102% (inactive) and 92.8% (inactive) | 102% (inactive) and 107% (inactive) | 98.8% (inactive) | 91.8% (inactive) and 96% (inactive) | 102% (inactive) and 87% (inactive)
19 | O=C(O)CSCc1nc2ccccc2[nH]1 | 106% (inactive) | 117% (inactive) | 120% (inactive) | – | – | 104% (inactive) | 110% (inactive) | 103% (inactive) | – | 111% (inactive) | 127% (inactive) | 98.4% (inactive) | 112% (inactive) | 99.2% (inactive) | 112% (inactive) | 103% (inactive) | 111% (inactive) | 97.4% (inactive) | 95.7% (inactive) | –

From PubChem BioAssay (NCI)
